For this experiment, the system named is A673/TR/shEF. The experiment is described as follows: cell viability (LOESS-normalised, relative to median of negative controls) (log2 ratio); higher = more viable cells (less compound effect), active = hit call of the paper (over 3 MAD below the median). Particulars: treatment time: 72 h. An outline of the steps: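 A673/TR/shEF Ewing sarcoma cells were plated at 1,500 per well in 384-well plates and cultured with or without doxycycline, added 24 h before compounds, to induce EWS-FLI1 shRNA knockdown. Library compounds at two or more concentrations, alongside DMSO controls, were applied for three days. Cell viability was measured by CellTiter-Glo luminescence on an Envision reader. Readings were LOESS-corrected per plate, divided by the median of negative controls and log2-transformed, and hits were wells lying at least three median absolute deviations from the median of all screened wells.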

Setting [1] is: 0.025 µM, library screen: screen1, EWS-FLI1 expression: high (no doxycycline).
Setting [2] is: 0.025 µM, library screen: screen1, EWS-FLI1 expression: low (doxycycline-induced shRNA knockdown).
[3] abbreviates: 0.25 µM, library screen: screen1, EWS-FLI1 expression: high (no doxycycline).
Setting [4] is: 0.25 µM, library screen: screen1, EWS-FLI1 expression: low (doxycycline-induced shRNA knockdown).
[5] abbreviates: 0.25 µM, library screen: screen2, EWS-FLI1 expression: high (no doxycycline).
Where [6] appears, read: 0.25 µM, library screen: screen2, EWS-FLI1 expression: low (doxycycline-induced shRNA knockdown).
Where [7] appears, read: 2.5 µM, library screen: screen1, EWS-FLI1 expression: high (no doxycycline).
The mark [8] stands for this setting: 2.5 µM, library screen: screen1, EWS-FLI1 expression: low (doxycycline-induced shRNA knockdown).
Setting [9] is: 2.5 µM, library screen: screen2, EWS-FLI1 expression: high (no doxycycline).
Where [10] appears, read: 2.5 µM, library screen: screen2, EWS-FLI1 expression: low (doxycycline-induced shRNA knockdown).
Where [11] appears, read: 25 µM, library screen: screen1, EWS-FLI1 expression: high (no doxycycline).
[12] abbreviates: 25 µM, library screen: screen1, EWS-FLI1 expression: low (doxycycline-induced shRNA knockdown).
[13] abbreviates: 0.103 µM, library screen: screen3, EWS-FLI1 expression: high (no doxycycline).
Setting [14] is: 0.103 µM, library screen: screen3, EWS-FLI1 expression: low (doxycycline-induced shRNA knockdown).
Where [15] appears, read: 0.308 µM, library screen: screen3, EWS-FLI1 expression: high (no doxycycline).
The mark [16] stands for this setting: 0.308 µM, library screen: screen3, EWS-FLI1 expression: low (doxycycline-induced shRNA knockdown).
[17] abbreviates: 0.926 µM, library screen: screen3, EWS-FLI1 expression: high (no doxycycline).
[18] abbreviates: 0.926 µM, library screen: screen3, EWS-FLI1 expression: low (doxycycline-induced shRNA knockdown).
Setting [19] is: 2.8 µM, library screen: screen3, EWS-FLI1 expression: high (no doxycycline).
[20] abbreviates: 2.8 µM, library screen: screen3, EWS-FLI1 expression: low (doxycycline-induced shRNA knockdown).
Setting [21] is: 8.3 µM, library screen: screen3, EWS-FLI1 expression: high (no doxycycline).
[22] abbreviates: 8.3 µM, library screen: screen3, EWS-FLI1 expression: low (doxycycline-induced shRNA knockdown).
The mark [23] stands for this setting: 25 µM, library screen: screen3, EWS-FLI1 expression: high (no doxycycline).
Where [24] appears, read: 25 µM, library screen: screen3, EWS-FLI1 expression: low (doxycycline-induced shRNA knockdown).

The campaign covered roughly 3,200 compounds. About 300 (9.4%) showed activity. For the sample, actives were picked, then their nearest neighbours and some compounds at random. Unmarked numbers belong to inactive results.

`CN([C@@H](Cc1ccc(OS(=O)(=O)c2cccc3cnccc23)cc1)C(=O)N1CCN(c2ccccc2)CC1)S(=O)(=O)c1cccc2cnccc12`: the “cell viability (log2)” value runs as follows: under setting [1], 0.267; under setting [2], 0.00847; under setting [3], 0.23; under setting [4], -0.0263; under setting [5], 0.0748; under setting [6], 0.07. The “cell viability (log2)” value under setting [7] was -0.171 (active); the “cell viability (log2)” value under setting [8] was 0.0275; the “cell viability (log2)” value under setting [9] is 0.166; the “cell viability (log2)” value under setting [10] was -0.012; the “cell viability (log2)” value under setting [11] is -0.315 (active); the “cell viability (log2)” value under setting [12] is 0.00423.

On to `COc1ccccc1NC1CC(C)N(C(=O)c2ccc(C)cc2)c2c(C)cccc21` (stereo not given), for which the “cell viability (log2)” value under setting [3] is 0.107, the “cell viability (log2)” value under setting [4] is 0.0693, the “cell viability (log2)” value under setting [7] was 0.128 and the “cell viability (log2)” value under setting [8] was 0.111.

Consider `CC(C)C[C@H](NC(=O)[C@H](CCC(=O)O)NC(=O)CNC(=O)c1ccc(/C=C/C(=O)O)cc1)C(N)=O`, for which the “cell viability (log2)” value is -0.138 (active) under setting [1]; 0.0951 under setting [2]; -0.0717 under setting [3]; 0.0592 under setting [4]; -0.0597 under setting [7]; 0.0308 under setting [8]. For the same compound, the “cell viability (log2)” value by setting is: under setting [11], -0.00491; under setting [12], -0.0971.

Turning to `CCCN(CCC)C(=O)C(CCC(=O)O)NC(=O)c1ccccc1` (stereo not given), the “cell viability (log2)” value by setting is: under setting [3], 0.188; under setting [4], 0.0317; under setting [5], 0.129; under setting [6], 0.0785; under setting [7], 0.223; under setting [8], 0.0771. Moreover, the “cell viability (log2)” value runs as follows: under setting [9], 0.121; under setting [10], 0.115.

For the compound `Nc1ccc(C(=O)NCC(=O)O)cc1`, the “cell viability (log2)” value is 0.0323 under setting [3], 0.126 under setting [4], 0.15 under setting [7] and 0.151 under setting [8].

Take `CC(=O)O[C@@H]1CC2C(C)(C)C(=O)CC[C@]2(C)C2CC[C@]3(C)C(=CC(=O)O[C@H]3c3ccoc3)[C@@]21C` (stereo not given in full): the “cell viability (log2)” value is, setting by setting: under setting [3], 0.0774; under setting [4], 0.142; under setting [7], 0.182; under setting [8], 0.164.

For the compound `CCCCC(=O)N(Cc1ccc(-c2ccccc2-c2nn[nH]n2)cc1)[C@H](C(=O)O)C(C)C`, the “cell viability (log2)” value under setting [13] is 0.0298; the “cell viability (log2)” value under setting [14] was -0.0095; the “cell viability (log2)” value under setting [15] was 0.124; the “cell viability (log2)” value under setting [16] was 0.0801; the “cell viability (log2)” value under setting [17] was 0.0765; the “cell viability (log2)” value under setting [18] was 0.054. In addition, the “cell viability (log2)” value was 0.0694 under setting [19]; 0.124 under setting [20]; 0.00201 under setting [21]; 0.078 under setting [22]; 0.137 under setting [23]; 0.104 under setting [24].

With `COc1ccc(/C=C/C(=O)O)cc1OC`, the “cell viability (log2)” value was -0.00585 under setting [3], -0.00138 under setting [4], 0.164 under setting [7] and 0.0104 under setting [8].

On to `CC(C)N1C(=O)C(=Cc2cccs2)SC1=S`, for which the “cell viability (log2)” value reads like this: under setting [3], 0.108; under setting [4], 0.0522; under setting [7], 0.148; under setting [8], 0.0877.

Consider `O=C1CC[C@]23/C=C/C(=O)NCCCCNCCCNC(=O)/C=C/c4ccc(c2c4)O[C@@H]3C1`, for which the “cell viability (log2)” value by setting is: under setting [3], 0.0958; under setting [4], 0.0883; under setting [7], 0.0986; under setting [8], 0.157.

For the compound `COc1cc([C@@H]2c3cc4c(cc3[C@@H](O[C@@H]3O[C@@H]5CO[C@@H](c6cccs6)O[C@H]5[C@H](O)[C@H]3O)[C@H]3COC(=O)[C@H]23)OCO4)cc(OC)c1O`, the “cell viability (log2)” value is, setting by setting: under setting [13], -0.0319; under setting [14], -0.00588; under setting [3], -0.797 (active); under setting [4], -0.349 (active); under setting [15], -0.326 (active); under setting [16], -0.0159. The “cell viability (log2)” value under setting [17] is -0.931 (active); the “cell viability (log2)” value under setting [18] was -0.262 (active); the “cell viability (log2)” value under setting [7] is -1.74 (active); the “cell viability (log2)” value under setting [8] was -0.557 (active); the “cell viability (log2)” value under setting [19] was -1.32 (active); the “cell viability (log2)” value under setting [20] was -0.472 (active). The “cell viability (log2)” value was -2.12 (active) under setting [21], -0.477 (active) under setting [22], -3.07 (active) under setting [23] and -0.784 (active) under setting [24].

For `COc1cc([C@@H]2c3cc4c(cc3[C@@H](O[C@@H]3O[C@@H]5CO[C@@H](C)O[C@H]5[C@H](O)[C@H]3O)[C@H]3COC(=O)[C@H]23)OCO4)cc(OC)c1O`, the “cell viability (log2)” value runs as follows: under setting [13], 0.16; under setting [14], 0.0754; under setting [3], 0.0215; under setting [4], 0.0298; under setting [5], 0.197; under setting [6], 0.0698. Also, the “cell viability (log2)” value by setting is: under setting [15], 0.0781; under setting [16], 0.0446; under setting [17], 0.0107; under setting [18], 0.0985; under setting [7], -0.176 (active); under setting [8], 0.00733. In addition, the “cell viability (log2)” value under setting [9] is -0.711 (active); the “cell viability (log2)” value under setting [10] was 0.00714; the “cell viability (log2)” value under setting [19] was -0.212 (active); the “cell viability (log2)” value under setting [20] was -0.0251; the “cell viability (log2)” value under setting [21] was -0.857 (active); the “cell viability (log2)” value under setting [22] was -0.166 (active). Moreover, the “cell viability (log2)” value runs as follows: under setting [23], -1.25 (active); under setting [24], -0.367 (active).

Consider `CCCC(CC)CCOC(=O)COc1cc(Cl)c(Cl)cc1Cl` (stereo not given), for which the “cell viability (log2)” value runs as follows: under setting [3], 0.0358; under setting [4], 0.0314; under setting [7], 0.0377; under setting [8], 0.068.

Regarding `NCCCC(N)CC(=O)NCC1NC(=O)C(CO)NC(=O)C(N)CNC(=O)C(C2CCN=C(N)N2)NC(=O)/C(=C/NC(N)=O)NC1=O` (stereo not given), the “cell viability (log2)” value is, setting by setting: under setting [3], 0.0914; under setting [4], 0.117; under setting [7], 0.124; under setting [8], 0.0772.

With `CC1=C(C(=O)OCCOc2ccccc2)C(c2coc3ccccc3c2=O)C2=C(CCCC2=O)N1` (stereo not given), the “cell viability (log2)” value is 0.0678 under setting [3], -0.0908 under setting [4], 0.0965 under setting [7] and 0.143 under setting [8].

Turning to `COc1cc2nc(N3CCN(C(=O)C4=C[C@H]5C=C[C@@H]4CC5)CC3)nc(N)c2cc1OC`, the “cell viability (log2)” value under setting [5] was 0.165, the “cell viability (log2)” value under setting [6] is 0.0668, the “cell viability (log2)” value under setting [9] was 0.132 and the “cell viability (log2)” value under setting [10] is 0.0728.

On to `NCCCCC(N)C(=O)NC(Cc1c[nH]c2ccccc12)C(=O)NC(CCCCN)C(=O)O` (stereo not given), for which the “cell viability (log2)” value is 0.0147 under setting [3], 0.0512 under setting [4], 0.141 under setting [7] and 0.0544 under setting [8].

These data come from the supplement of paper PMC6089552.
